Results filed as inconclusive are left out. Unmarked numbers belong to inactive results. Calls come from the whole dose curve; as a rule, active = well fitted cell-killing curve with a large enough effect; inconclusive = small, poorly fitted or top-dose-only effect, or effect the other way; inactive = flat fitted curve, though single readings scatter.

A short description of the assay: MultiTox-Fluor Cytotoxicity Assay - LYMP1-001 - Dead Cells (AID 946).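 Note: 0% = DMSO and 100% = tetraoctylammonium bromide.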 To be noted: LYMP1-001 lymphoblastoid cells, dead-cell protease fluorescence; series mostly up to 92.2 µM; cytotoxicity (dead cells): at the top concentration. The source says:
NIH Chemical Genomics Center [NCGC]
NIH Molecular Libraries Screening Centers Network [MLSCN]
National Institutes of Environmental Health Sciences [NIEHS]
National Toxicology Program [NTP]
We have developed a 1536-well cell-based assay for quantitative high throughput screening (qHTS) against a number of cell lines to determine in vitro cytotoxicity of small molecules. This particular assay uses a human lymphoblastoid cell line (LYMP1-001) purchased from Coriell Institute for Medical Research.
NCGC Assay Protocol Summary:
The MultiTox-Fluor Cytotoxicity Assay (Promega) is a homogeneous method to simultaneously measure the relative number of live and dead cells in culture by detecting changes in cell membrane integrity. There are two fluorogenic peptide substrates in the assay reagent. Viable cells are determined when the cell-permeant substrate (GF-AFC) enters the cell and is cleaved by protease from live cells resulting in liberated fluorophore. This live-cell protease activity restricted to viable cells is proportional to cell number. The dead cells are determined by using fluorogenic cell-impermeant peptide substrate (bis-AAF-R110) which cleaved by dead cell proteases leaking from damaged cell membrane.
Using the MultiTox-Fluor Cytotoxicity Assay, the relative number of dead cells was measured in the lymphoblastoid cell line with complete culture medium following compound treatment for 16 hours. The assay was performed in opaque black Kalypsys 1536-well plates. In the screen, tetraoctylammonium bromide was used as positive control. Library compounds were measured for their ability to cause acute toxicity in the cell line, as reflected by an increase in dead cell protease activity, in a concentration-dependent manner. Data were normalized to the controls for basal activity (DMSO only) and 100% stimulation (15 uM tetraoctylammonium bromide). AC50 values were determined from concentration-response data modeled with the standard Hill equation.
qHTS protocol for MultiTox-Fluor Cytotoxicity assay
[Step] [Parameter] [Value] [Description]
1. Reagent; 5 uL; 2500 lymphoblastoid cells/well
2. Time; 5 hr; 37 C incubation
4. Controls; 23 nL; Tetraoctylammonium bromide 6.4pM to 92 uM
5. Time; 16 hr; 37 C incubation
6. Reagent; 5 uL; MuliTox-Fluor Assay reagent
7. Time; 60 min; Room Temperature
8. Detection; dead-cell fluorescence (Ex/Em=485/520); EnVision plate reader
Keywords: cytotoxicity, lymphoblastoid cell line, fluorescence, NTPHTS, NTPHTS_NCGC, NIEHS, EPA, DSSTox, MLSMR, MLSCN, NIH Roadmap, qHTS, NCGC
As for `O=C(O)c1cc(Cl)cc(Cl)c1`, the “cytotoxicity (dead cells)” value is -5.64%.
The figure for `Cc1c(N)cccc1N` is 3.34%; for `COC(=O)CC#N` it is 1.95%.
With `Oc1c(Cl)ccc(Cl)c1Cl` the figure was 1.69%; with `CC(=O)CC(C)C`, 5.46%.
The figure for `CCN(CC)c1cccc(O)c1` is 1.34%.
For the compound `CC1CCCO1` (stereo not given), the “cytotoxicity (dead cells)” value was 5.55%.
With `CNC(=O)c1ccccc1` the figure was -8.18%; with `c1ccc2c(c1)Oc1ccccc1S2`, 2.88%; with `O=C(O)c1ccc(CO)o1`, -17.1%.
The figure for `CCCC(C)CO` (stereo not given) is -3.4%; for `CCC(=O)/C=C/C1C(C)=CCCC1(C)C` (stereo not given) it is -15.5%.
Turning to `CCCCCCC(=O)O`, the “cytotoxicity (dead cells)” value is 4.14%.
For the compound `Clc1cc(Cl)cc(Cl)c1`, the “cytotoxicity (dead cells)” value was -13.6%.
As to `COc1ccc(OC)cc1`, the “cytotoxicity (dead cells)” value is 10.6%.
As for `CCC(C)=O`, the “cytotoxicity (dead cells)” value was -16%.
With `Cc1ccc2ccccc2c1[N+](=O)[O-]` the figure was 9.98%; with `O=[N+]([O-])c1ccc(Cl)cc1Cl`, -7.39%; with `CCCCCCC=O`, 9.16%.
The figure for `CCCCC(CC)C(=O)O` (stereo not given) is -9.6%.
Consider `CCCCCO`, for which the “cytotoxicity (dead cells)” value is 4.21%.
With `CCN(Cc1ccccc1)c1ccccc1` the figure was -8.6%; with `Cc1cccc(C(=O)O)c1[N+](=O)[O-]`, -0.131%.
The figure for `O=[N+]([O-])c1cc(C(F)(F)F)ccc1Cl` is -16.3%.
With `CCCCC/C=C/C=C/C=O` the figure was 4.16%; with `Cc1cc(C)c(N)cc1C`, -15.8%.
Consider `Cc1cccc(C)c1`, for which the “cytotoxicity (dead cells)” value was 0.29%.
The figure for `Cc1ccc(C)cc1` is 5.62%; for `CCCCOCCOCCOCCCC` it is -12.2%.
`C=C(C)C(N)=O`: the “cytotoxicity (dead cells)” value is -4.33%.
The figure for `CCOC(C)(C)C` is -10.3%; for `CC(C)(C)OC=O` it is 6%; for `CCCC(Cl)CCCC(Cl)CCC(Cl)CCC(Cl)CCC(Cl)CCCC(Cl)CCC` (stereo not given) it is 4.58%.
On to `O=CNc1ccccc1`, for which the “cytotoxicity (dead cells)” value was -8.25%.
The figure for `O=C(O)c1cccc(Cl)c1Cl` is -7.12%; for `CC(C)Cc1nccs1` it is -17.2%.
With `Nc1ccccc1[N+](=O)[O-]` the figure was -10.6%.
The figure for `O=C(O)c1c(Cl)cccc1Cl` is -0.707%.
In the case of `C=C(C)C(=O)OCCCCCC`, the “cytotoxicity (dead cells)” value is -10%.
With `O=C(O[C@@H](C(=O)O)[C@@H](OC(=O)c1ccccc1)C(=O)O)c1ccccc1` the figure was -2.02%.

For the origin of these results see PubChem BioAssay (NCATS).
